11 molecules from PubChem BioAssay (NCI) can be followed below.

What all share (test): NCI-60 one-dose screen, 48 h (100 = growth as untreated, 0 = no growth, -100 = all killed)
Holding throughout (settings): 10 µM unless noted

In assay [1] the test system is SN12C renal.
The subject of assay [2] is UO-31 renal.
In assay [3] the test system is TK-10 renal.
Assay [4] deals with ACHN renal.
For assay [5], the system named is CAKI-1 renal.
The test system of assay [6] is A498 renal.
Assay [7] relates to CCRF-CEM leukemia.
In assay [8] the test system is SR leukemia.
Assay [9] deals with RPMI-8226 leukemia.
The subject of assay [10] is OVCAR-5 ovarian.
Assay [11] relates to OVCAR-4 ovarian.
Assay [12] relates to SK-OV-3 ovarian.
The test system of assay [13] is IGROV1 ovarian.
Assay [14] relates to OVCAR-3 ovarian.
The test system of assay [15] is HS 578T breast.
The test system of assay [16] is NCI/ADR-RES ovarian.
For assay [17], the system named is EKVX NSCLC.
The test system of assay [18] is MOLT-4 leukemia.
Assay [19] deals with OVCAR-8 ovarian.
Assay [20] relates to SK-MEL-2 melanoma.

Compounds without any hit were thinned out: in the full panel of roughly 83,000, 20% have a hit.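 Assay: single dose, 48 h. Readout: percent growth (0 = no net growth; negative = cell death). Active: <10.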 A number with no mark means an inactive call. The source made the active and inactive calls.

In the case of `O=C(Nc1cccc2[nH]c(C(F)(F)F)nc12)c1ccc(-n2cnnn2)cc1`, the growth in [1] was 108%; in assay [2], 75.9%; in assay [3], 108%; in assay [4], 99.5%; in assay [5] it was 95.4%; in assay [6] it was 83.1%. Further, the growth in [7] is 28.6%; in assay [8], 79.5%; in [9], 48.7%; in [10], 123%; in assay [11], 90.5%; in assay [12], 104%. Further, the growth in assay [13] was 95.5%; in assay [14], 76.2%; in assay [15] it was 108%; in assay [16] it was 107%.

As to `C=CCSSC1N=CNc2nc[nH]c21` (configuration not stated), the growth was 93.8% in assay [17]; 72.9% in assay [1]; 35.7% in assay [2]; 29.5% in assay [3]; 42.6% in assay [4]; 9.26% (active) in assay [5]. Also, the growth in assay [6] is 50.1%; in assay [18], 34.9%; in assay [8] it was 13%; in [9], -15.1% (active); in assay [19] it was 22.6%; in assay [10], 42.7%. Moreover, the growth is 34.4% in assay [11]; 8.8% (active) in assay [12]; 64.5% in assay [13]; 32.3% in assay [14]; 54.5% in assay [15]; 26.5% in [16].

Take `C=C1C(=O)O[C@H]2[C@H]1CC/C(C=Nc1ccc(C(F)(F)F)cc1N)=C\CC[C@@]1(C)O[C@@H]21`: the growth is -18.3% (active) in assay [20]; 30.3% in assay [2]; 1.36% (active) in [3]; -38% (active) in assay [4]; 15.5% in [5]; 46.8% in assay [6]. The growth in assay [7] is -5.78% (active); in assay [18], -3.3% (active); in assay [8], -2.49% (active); in [9], -17% (active); in assay [19] it was 3.29% (active); in assay [10] it was 31.5%. Besides, the growth is 23.3% in assay [11]; 65.4% in assay [12]; 27.7% in assay [13]; -11.1% (active) in assay [14]; 7.74% (active) in assay [15]; 23.4% in [16].

Regarding `Fc1ccc(CNc2cccc3[nH]c(C(F)(F)F)nc23)cc1`, the growth in assay [1] was 72.4%; in assay [2], 84.8%; in [3], 102%; in assay [4], 96.2%; in [5] it was 81.2%; in assay [6] it was 39.7%. For the same molecule, the growth was 52.4% in assay [7]; 41.7% in [18]; 66% in assay [8]; 36.5% in [9]; 90.1% in [19]; 90.2% in assay [10]. The growth in [11] was 89.3%; in assay [12], 97.9%; in [13], 109%; in assay [14] it was 76.6%; in assay [15] it was 82.3%.

On to `CCNC(=O)Oc1ccc(/C(=C(\C)c2ccc(Cl)cc2)c2ccc(OCCN3CCCCC3)cc2)cc1`, for which the growth in assay [20] is 62.9%; in [1], 64.8%; in assay [2], 39.3%; in [4] it was 79.9%; in assay [6] it was 83.6%; in assay [7], 22.4%. In addition, the growth was 10.7% in assay [18]; -20.8% (active) in assay [8]; -4.11% (active) in assay [9]; 70.4% in assay [19]; 74.9% in assay [10]; 43.7% in [11]. The growth is 63.2% in [12]; 56.8% in assay [13]; 60.8% in [14]; 55.9% in assay [15]; 64.9% in assay [16].

Turning to `COc1ccc(/C=C2\Oc3cc(OCCCCN4CCCC4)ccc3C2=O)cc1`, the growth is 98.9% in assay [20]; 90.3% in [1]; 68% in assay [2]; 98.1% in assay [3]; 95.5% in assay [4]; 95% in [5]. In addition, the growth in assay [7] is 13.8%; in [18], 42.7%; in assay [8], -25.3% (active); in assay [9], 80.7%; in assay [19], 91.1%; in assay [10] it was 93.4%. Moreover, the growth in [11] was 92.3%; in [12], 113%; in [13] it was 81.2%; in assay [14] it was 94.3%; in [15], 90.9%; in assay [16], 95.1%.

For the molecule `COc1ccc(CN2c3ccccc3Oc3ccccc32)cc1O`, the growth in assay [20] is -6.69% (active); in assay [2] it was 32.5%; in assay [3], 64.4%; in assay [4], 36.1%; in assay [5], 39.4%; in assay [6], 106%. The growth in [7] is 12.5%; in assay [18], 24.9%; in assay [8], 17.4%; in [9] it was 14.1%; in assay [10], 91.5%; in assay [11], 55.1%. The growth is 31.3% in [12]; 45.3% in [13]; 18.6% in assay [14]; 31.1% in assay [15]; 25.2% in assay [16].

As to `C=CCSSc1ncnc2c1ncn2C1OC(CO)C(O)C1O` (configuration not stated), the growth is 91.9% in assay [17]; 76.2% in assay [1]; 36.5% in [2]; 26% in assay [3]; 25.3% in [4]; -2.6% (active) in assay [5]. The growth was 43.3% in assay [6]; 13.2% in assay [18]; -8.17% (active) in assay [9]; 20.1% in assay [19]; 45.3% in assay [10]; 33.8% in assay [11]. Further, the growth in assay [12] is 7.46% (active); in assay [13] it was 34.9%; in [14], 29.1%; in assay [15], 47.9%; in assay [16], 28.4%.

With `COc1ccc2c(c1)O/C(=C\c1cccc(OCC(=O)Nc3nc4c(s3)CCCC4)c1)C2=O`, the growth in [20] is 82.5%; in assay [1], 53.8%; in [3] it was 115%; in assay [4], 97.4%; in [5] it was -100% (active); in [6], 88.8%. Besides, the growth in assay [7] was -67.9% (active); in [18] it was 25.3%; in [9] it was 49.6%; in assay [19], -23.4% (active); in [10] it was 103%; in assay [11], 62.4%. Besides, the growth in assay [12] was 90.9%; in assay [14], 41.5%; in assay [15], 84%; in assay [16], -9.46% (active).

For `CC(=O)c1cc2c(N)c(C(=O)Nc3cccc(F)c3C)sc2nc1C`, the growth was 68.5% in [20]; 95.1% in [1]; 91.2% in [2]; 100% in assay [3]; 89.4% in assay [4]; 43% in assay [6]. Moreover, the growth in assay [7] is 86.7%; in assay [18], 79.1%; in assay [8], 63.9%; in assay [9], 86%; in [11] it was 79.8%; in [12] it was 53.8%. In addition, the growth was 94.3% in [13], 108% in [14], 80.1% in assay [15] and 91.5% in assay [16].

Consider `O=C1C=CC(=O)N1c1ccc2c(c1)Cc1cc(F)ccc1-2`, for which the growth in assay [20] was 107%; in [1], 94.6%; in [2], 80.6%; in assay [3] it was 99%; in [4] it was 92.6%; in assay [7], 65.2%. Moreover, the growth in assay [18] is 43.7%; in assay [8], 70.6%; in assay [9], 28.2%; in [19] it was 99.4%; in [10], 93.5%; in assay [11], 83.3%. The growth in assay [12] was 103%; in assay [13], 94%; in [14], 115%; in [15], 97.8%; in assay [16], 105%.
